Results filed as inconclusive are left out. A call without a number means that no potency is given here. Some compounds were tested as several samples or in several runs, with calls that do not always agree. Activity calls are given as the source filed them. Unless noted, calls follow the shape of the dose curve; as a rule, active = well fitted curve in the direction sought with a large enough effect; inconclusive = small, poorly fitted or top-dose-only effect, or another doubt; inactive = no such curve, though single readings can be large; an effect the other way counts as inactive or inconclusive.
Assays:
[1] = biological target: Beta-2 adrenergic receptor (Homo sapiens) (UniProt P07550); assay: qHTS validation assay of beta-arrestin-biased ligands of beta2-adrenergic receptor (AID 485366)
Method in brief: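 Values derive from curve-fitted %Activity of a luminescent beta-arrestin recruitment reporter; compounds tested up to 46 microM on Tango cells for 18 hr at 37 degrees C, 5% CO2.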

[2] = biological target: ATP-dependent 6-phosphofructokinase (Trypanosoma brucei brucei) (UniProt O15648); assay: qHTS Validation Assay to Find Inhibitors of T. brucei phosphofructokinase (AID 485368)
Method in brief: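 Enzyme reaction in triethanolamine buffer pH 8.0 with 5 mM MgCl2, 0.01% Tween20 and 0.1% BSA; PFK 1.25 nM, F6P 0.5 mM, ATP 0.1 mM, 45 min RT. ADP quantified by ADP-Glo.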

[3] = Quantitative high throughput screen for delayed death inhibitors of the malarial parasite plastid, 96 hour incubation (AID 488745); also: nearly all actives have a fitted effect of over 70% in size; also: potency is read from the fitted curve at half-maximal effect
Method in brief: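 P. falciparum carrying an integrated firefly luciferase reporter, grown in erythrocytes (2% hematocrit, 0.1% parasitemia final) in RPMI 1640/0.5% Albumax, was exposed to compound for 96 h (two generations) at 37 C, 5% CO2. Luminescence decrease indicated growth inhibition.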

[4] = Quantitative high throughput screen for delayed death inhibitors of the malarial parasite plastid, 48 hour incubation (AID 488752); also: nearly all actives have a fitted effect of over 65% in size; also: potency is read from the fitted curve at half-maximal effect
Method in brief: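 Erythrocytes infected with P. falciparum carrying an integrated firefly luciferase reporter (2% hematocrit, 0.1% parasitemia final) were exposed to compounds in RPMI 1640/0.5% Albumax for 48 h at 37 C, 5% CO2. Growth inhibition was scored as reduced luminescence.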

[5] = biological target: Thioredoxin reductase 1, cytoplasmic (Rattus norvegicus) (UniProt O89049); assay: qHTS Assay for Substrates of Mammalian Selenoprotein Thioredoxin Reductase 1 (TrxR1) (AID 488772);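 also: NADPH fluorescence in the first read after selenite addition and not the 8 min delta; series mostly up to about 57 µM; a drop in NADPH fluorescence below the no-compound background marks a TrxR1 substrate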
Method in brief: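 Quantitative HTS in Tris-HCl buffer at pH 7.5 with EDTA and Tween-20, using rat TrxR1, 400 uM NADPH and 400 uM selenite (final). A fall in initial NADPH fluorescence relative to background marked substrate behaviour.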

[6] = biological target: Thioredoxin reductase 1, cytoplasmic (Rattus norvegicus) (UniProt O89049); assay: qHTS Assay for Inhibitors of Mammalian Selenoprotein Thioredoxin Reductase 1 (TrxR1) (AID 488773); conditions: Potency: inhibition; also: nearly all actives have a fitted effect of over 40% in size; also: potency is read from the fitted curve at half-maximal effect
Method in brief: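 Steps: enzyme (90 nM) plus NADPH (400 uM final), 5 min at ~22 deg C; compound added, 15 min; selenite (400 uM final) added; fluorescence followed for 8 min. Concentration-response curves derived from the normalized delta values.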

[7] = biological target: Flap endonuclease 1 (Homo sapiens) (UniProt P39748); assay: qHTS Validation Assay for the Inhibitors of Human Flap endonuclease 1 (FEN1) (AID 488816)
Method in brief: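 FEN1, dispensed as a 10 nM reagent, was preincubated with pin-transferred compounds for 15 min at room temperature before substrate was added (50 nM final). Plates were read at 0 and 15 min, and a four-parameter Hill equation was fitted to the concentration-response data.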

[8] = biological target: M-phase phosphoprotein 8 (Homo sapiens) (UniProt Q99549); assay: qHTS Validation Assay for Inhibitors for MPP8 Chromodomain Interactions with Methylated Histone Tails (AID 488949); also: nearly all actives have a fitted effect of over 55% in size; also: potency is read from the fitted curve at half-maximal effect
Method in brief: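 Disruption of the preformed MPP8–trimethyl-H3K9 peptide complex (both 50 nM, 30 min, RT) is measured after 30 min compound exposure, using AlphaScreen proximity beads; aurintricarboxylic acid titration serves as plate control.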

[9] = biological target: Chromobox protein homolog 1 (Homo sapiens) (UniProt P83916); assay: qHTS Validation Assay for Inhibitors of HP1-beta Chromodomain Interactions with Methylated Histone Tails (AID 488953); also: nearly all actives have a fitted effect of over 50% in size; also: potency is read from the fitted curve at half-maximal effect
Method in brief: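 HP1-beta (50 nM) was preincubated 30 min at room temperature with biotinylated H3(1-18)K9me3 peptide (50 nM) in PBS pH 7.4, 0.01% Tween-20, then with compounds 30 min. AlphaScreen signal was read after streptavidin donor/nickel chelate acceptor beads (10 ug/mL final).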

[10] = biological target: Methanococcus maripaludis chaperonin (MmCpn) (UniProt Q6LX38); assay: High-Throughput Screening for Modulators of Cytosolic Chaperonin Activity: MmCpn Primary Screen (AID 488978);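 also: 50 nM MmCpn enzyme hydrolysing 30 µM ATP at 37 °C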
Method in brief: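 Measures ATPase turnover of the M. maripaludis chaperonin (50 nM final) against 30 uM ATP over 10 min at 37C, with compound added 5 min beforehand at room temperature. ADP is quantified by HTRF immunodetection.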

[11] = biological target: Transient receptor potential cation channel subfamily V member 1 (Homo sapiens) (UniProt Q8NER1); assay: HTS Assay for Compounds that Act as Enhancers of the Vanilloid Receptor 1 (AID 488979)
Method in brief: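 TRPV1-expressing cells loaded with Fluo-8 calcium dye; compounds added and calcium influx read kinetically for 3 min (agonist phase), then capsaicin at EC20 added and read 2 min more for enhancement. Fluorescence ex 480/em 520 nm.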

[12] = biological target: D(1A) dopamine receptor (Homo sapiens) (UniProt P21728); assay: HTS Assay for Allosteric Agonists of the Human D1 Dopamine Receptor: Primary Screen for Agonists (AID 488981)
Method in brief: (§1)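 Tetracycline-induced HEK293 T-REx cells force-coupled to calcium signalling were incubated overnight at 30 C and dye-loaded at room temperature. Calcium flux over 180 s after compound addition flagged agonists; a further 180 s read after EC20 dopamine flagged potentiators.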

[13] = biological target: D(1A) dopamine receptor (Homo sapiens) (UniProt P21728); assay: HTS Assay for Allosteric Agonists of the Human D1 Dopamine Receptor: Primary Screen for Potentiators (AID 488982); also: potency is read from the fitted curve at half-maximal effect
Method in brief: as §1

[14] = biological target: Thyrotropin-releasing hormone receptor (Homo sapiens) (UniProt P34981); assay: qHTS for Small Molecule Agonists and Allosteric Enhancers of Human TRH Receptor: Validation Screen for Agonists (AID 493127;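 active = calcium activation more than 3 SD above the typical response in the agonist read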;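 also: intracellular calcium rise by fluo-8 fluorescence before TRH EC20 addition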); conditions: TRH receptor agonist cell assay; at 2 µM; stronger effect = higher value
Method in brief: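 TRHR-expressing cells were plated overnight in serum-containing medium, then loaded with fluo-8 calcium dye at room temperature for 30 min–1.5 h. After a 10 s baseline, compound was pin-transferred and calcium fluorescence (ex 480/em 530) read kinetically for agonist response.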

[15] = biological target: Thyrotropin receptor (Homo sapiens) (UniProt P16473); assay: qHTS Assay for Antagonists of the Thyroid Stimulating Hormone Receptor (AID 488980); also: series mostly up to about 58 µM
Method in brief: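 Cells expressing human TSHR (HEK293) are dispensed in HBSS/HEPES containing 70 uM RO 20-1724, compound is added, then TSH at EC80 (4 nM final). Antibody in lysis buffer follows, 30 minutes at room temperature before HTRF detection.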

[16] = biological target: D(1A) dopamine receptor (Homo sapiens) (UniProt P21728); assay: HTS Assay for Allosteric Agonists of the Human D1 Dopamine Receptor: Primary Screen for Antagonists (AID 488983);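 also: calcium flux response to an EC80 dopamine challenge measured with no-wash dye; nearly all actives have a fitted effect of over 65% in size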
Method in brief: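 Tetracycline-induced HEK293 T-REx cells expressing force-coupled D1 were plated overnight at 30 C, dye-loaded for calcium, and read kinetically. Compounds were pinned in, then an EC80 dopamine challenge followed after 180 s to reveal antagonism.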

[17] = Validation screen for small molecules that induce genotoxicity in human embryonic kidney (HEK293T) cells expressing luciferase-tagged ELG1 (AID 493106)
Method in brief: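 HEK293T cells expressing luciferase-tagged ELG1 were exposed to compound or DMSO vehicle for 16 hr at 37 °C, 5% CO2. Genotoxic stress raises ELG1 levels, so increased luciferase signal after ONE-Glo addition and 30 min at room temperature marks hits.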

[18] = biological target: ATPase family AAA domain-containing protein 5 (Homo sapiens) (UniProt Q96QE3); assay: Validation screen for small molecules that inhibit ELG1-dependent DNA repair in human embryonic kidney (HEK293T) cells expressing luciferase-tagged ELG1 (AID 493107); also: nearly all actives have a fitted effect of over 70% in size; also: potency is read from the fitted curve at half-maximal effect
Method in brief: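 HEK293T cells expressing luciferase-tagged ELG1 were co-treated with 5-fluorouridine and compound or DMSO for 16 hr at 37 °C, 5% CO2. Luciferase activity was then read with ONE-Glo after 30 min at room temperature; suppressed signal indicates blocked ELG1 function.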

[19] = biological target: ATP-dependent 6-phosphofructokinase (Trypanosoma brucei brucei) (UniProt O15648); assay: qHTS Assay to Find Inhibitors of T. brucei phosphofructokinase: hit validation (AID 492961);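 also: luminescence reports ADP formed as PFK phosphorylates fructose-6-phosphate with ATP; series mostly up to about 51 µM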
Method in brief: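 Percent activity derived from corrected luminescence, normalized between 0x and 1x enzyme controls, then fitted to concentration-response curves. Conditions: 1.25 nM PFK, 0.1 mM ATP, 0.5 mM F6P, 45 min RT.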

M-phase phosphoprotein 8 (Homo sapiens), sequence (Q99549 whole entry, looked up): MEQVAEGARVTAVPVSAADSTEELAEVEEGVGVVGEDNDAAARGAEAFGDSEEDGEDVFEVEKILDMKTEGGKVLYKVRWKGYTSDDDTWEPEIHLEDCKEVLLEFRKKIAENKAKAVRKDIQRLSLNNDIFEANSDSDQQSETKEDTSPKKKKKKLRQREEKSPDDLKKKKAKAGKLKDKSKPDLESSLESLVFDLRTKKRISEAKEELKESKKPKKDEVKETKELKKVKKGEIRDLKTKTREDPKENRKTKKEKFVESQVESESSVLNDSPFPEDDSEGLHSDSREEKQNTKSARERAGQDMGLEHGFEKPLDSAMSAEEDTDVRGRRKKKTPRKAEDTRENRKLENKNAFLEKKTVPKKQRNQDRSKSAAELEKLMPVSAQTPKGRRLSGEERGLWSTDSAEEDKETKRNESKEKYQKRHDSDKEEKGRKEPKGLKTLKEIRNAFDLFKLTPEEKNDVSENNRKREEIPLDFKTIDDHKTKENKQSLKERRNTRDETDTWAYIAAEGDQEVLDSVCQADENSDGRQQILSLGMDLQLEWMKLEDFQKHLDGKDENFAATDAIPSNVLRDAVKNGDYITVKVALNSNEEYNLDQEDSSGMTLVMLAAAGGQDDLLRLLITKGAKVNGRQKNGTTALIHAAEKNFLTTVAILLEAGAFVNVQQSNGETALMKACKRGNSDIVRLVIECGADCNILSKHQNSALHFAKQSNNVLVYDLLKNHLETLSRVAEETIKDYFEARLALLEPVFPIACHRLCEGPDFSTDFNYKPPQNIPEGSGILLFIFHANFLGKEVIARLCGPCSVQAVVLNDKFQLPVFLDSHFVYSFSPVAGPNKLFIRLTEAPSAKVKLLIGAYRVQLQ
Flap endonuclease 1 (Homo sapiens), sequence (P39748 whole entry, looked up): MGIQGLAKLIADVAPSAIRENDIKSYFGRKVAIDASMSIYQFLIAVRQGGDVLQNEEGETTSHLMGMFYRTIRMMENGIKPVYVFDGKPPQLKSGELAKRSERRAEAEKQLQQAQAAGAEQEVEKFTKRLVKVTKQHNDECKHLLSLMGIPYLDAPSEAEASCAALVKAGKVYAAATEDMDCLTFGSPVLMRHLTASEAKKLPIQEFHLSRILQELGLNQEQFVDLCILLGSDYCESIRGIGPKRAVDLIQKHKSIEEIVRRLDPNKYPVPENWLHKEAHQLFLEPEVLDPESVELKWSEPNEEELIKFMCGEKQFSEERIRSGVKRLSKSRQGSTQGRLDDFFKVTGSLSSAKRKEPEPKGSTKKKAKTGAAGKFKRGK
Chromobox protein homolog 1 (Homo sapiens), sequence (P83916 whole entry, looked up): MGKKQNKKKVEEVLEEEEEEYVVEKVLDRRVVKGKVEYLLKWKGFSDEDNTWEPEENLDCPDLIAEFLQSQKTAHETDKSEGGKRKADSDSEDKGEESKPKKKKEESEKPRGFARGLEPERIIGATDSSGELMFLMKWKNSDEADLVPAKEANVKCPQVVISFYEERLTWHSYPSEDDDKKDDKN
ATPase family AAA domain-containing protein 5 (Homo sapiens), sequence (Q96QE3 whole entry, looked up, the tested form may be a part): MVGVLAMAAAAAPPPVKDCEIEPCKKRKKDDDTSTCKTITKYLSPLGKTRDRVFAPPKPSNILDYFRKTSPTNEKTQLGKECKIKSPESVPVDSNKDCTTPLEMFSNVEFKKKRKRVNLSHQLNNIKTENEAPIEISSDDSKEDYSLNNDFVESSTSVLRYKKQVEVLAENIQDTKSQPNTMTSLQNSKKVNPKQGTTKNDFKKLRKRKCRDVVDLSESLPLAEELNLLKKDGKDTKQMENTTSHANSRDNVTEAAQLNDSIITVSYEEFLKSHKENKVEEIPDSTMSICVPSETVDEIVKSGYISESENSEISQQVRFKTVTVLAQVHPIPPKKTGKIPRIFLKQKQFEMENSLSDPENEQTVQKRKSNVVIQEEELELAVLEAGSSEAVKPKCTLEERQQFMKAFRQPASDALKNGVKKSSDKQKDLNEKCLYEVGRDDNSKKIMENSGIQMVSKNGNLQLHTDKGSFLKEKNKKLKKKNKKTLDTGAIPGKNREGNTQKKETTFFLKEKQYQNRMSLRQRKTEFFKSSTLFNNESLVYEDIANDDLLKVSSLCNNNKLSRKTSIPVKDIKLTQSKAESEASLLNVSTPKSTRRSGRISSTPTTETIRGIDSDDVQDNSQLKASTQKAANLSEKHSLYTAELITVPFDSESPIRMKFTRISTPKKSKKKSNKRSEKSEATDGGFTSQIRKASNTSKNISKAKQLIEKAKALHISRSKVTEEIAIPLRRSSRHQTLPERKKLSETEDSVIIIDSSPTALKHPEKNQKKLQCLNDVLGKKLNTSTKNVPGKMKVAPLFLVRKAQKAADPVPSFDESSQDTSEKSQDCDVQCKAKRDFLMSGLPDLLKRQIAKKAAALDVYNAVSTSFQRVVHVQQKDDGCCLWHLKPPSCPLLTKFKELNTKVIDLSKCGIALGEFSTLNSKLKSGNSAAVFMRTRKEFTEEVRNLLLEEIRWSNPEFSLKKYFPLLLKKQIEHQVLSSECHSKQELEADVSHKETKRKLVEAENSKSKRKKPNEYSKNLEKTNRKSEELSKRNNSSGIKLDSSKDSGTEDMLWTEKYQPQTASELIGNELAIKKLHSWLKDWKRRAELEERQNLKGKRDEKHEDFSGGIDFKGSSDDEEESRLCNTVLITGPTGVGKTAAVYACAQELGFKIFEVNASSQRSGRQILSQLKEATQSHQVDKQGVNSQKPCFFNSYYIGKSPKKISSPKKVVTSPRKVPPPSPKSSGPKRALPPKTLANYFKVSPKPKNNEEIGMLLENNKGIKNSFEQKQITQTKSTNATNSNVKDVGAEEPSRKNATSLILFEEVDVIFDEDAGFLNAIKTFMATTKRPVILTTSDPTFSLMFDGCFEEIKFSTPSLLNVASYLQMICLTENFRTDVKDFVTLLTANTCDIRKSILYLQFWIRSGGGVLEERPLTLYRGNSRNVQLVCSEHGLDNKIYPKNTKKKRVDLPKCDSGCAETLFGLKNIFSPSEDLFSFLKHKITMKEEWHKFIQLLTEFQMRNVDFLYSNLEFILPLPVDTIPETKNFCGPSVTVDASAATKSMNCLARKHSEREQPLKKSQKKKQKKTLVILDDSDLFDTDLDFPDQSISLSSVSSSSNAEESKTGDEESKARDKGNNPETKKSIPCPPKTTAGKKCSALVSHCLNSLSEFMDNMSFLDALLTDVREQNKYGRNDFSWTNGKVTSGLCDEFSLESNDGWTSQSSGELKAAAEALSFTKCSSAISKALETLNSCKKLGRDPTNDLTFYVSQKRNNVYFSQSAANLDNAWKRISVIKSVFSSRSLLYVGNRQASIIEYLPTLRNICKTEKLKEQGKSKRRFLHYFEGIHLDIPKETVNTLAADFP
Beta-2 adrenergic receptor (Homo sapiens), sequence (P07550 whole entry, looked up): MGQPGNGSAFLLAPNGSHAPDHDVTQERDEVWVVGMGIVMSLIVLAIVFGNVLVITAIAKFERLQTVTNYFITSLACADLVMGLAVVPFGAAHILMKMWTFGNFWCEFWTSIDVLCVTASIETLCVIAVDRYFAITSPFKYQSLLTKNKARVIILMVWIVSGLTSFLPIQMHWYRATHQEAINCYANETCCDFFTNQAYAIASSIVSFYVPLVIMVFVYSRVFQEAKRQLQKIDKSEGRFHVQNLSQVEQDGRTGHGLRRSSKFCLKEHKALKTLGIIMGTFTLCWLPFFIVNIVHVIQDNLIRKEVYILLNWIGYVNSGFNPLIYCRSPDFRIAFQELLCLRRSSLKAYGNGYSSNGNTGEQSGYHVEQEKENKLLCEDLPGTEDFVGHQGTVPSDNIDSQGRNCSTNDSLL
Methanococcus maripaludis chaperonin (MmCpn), sequence (Q6LX38 1-543): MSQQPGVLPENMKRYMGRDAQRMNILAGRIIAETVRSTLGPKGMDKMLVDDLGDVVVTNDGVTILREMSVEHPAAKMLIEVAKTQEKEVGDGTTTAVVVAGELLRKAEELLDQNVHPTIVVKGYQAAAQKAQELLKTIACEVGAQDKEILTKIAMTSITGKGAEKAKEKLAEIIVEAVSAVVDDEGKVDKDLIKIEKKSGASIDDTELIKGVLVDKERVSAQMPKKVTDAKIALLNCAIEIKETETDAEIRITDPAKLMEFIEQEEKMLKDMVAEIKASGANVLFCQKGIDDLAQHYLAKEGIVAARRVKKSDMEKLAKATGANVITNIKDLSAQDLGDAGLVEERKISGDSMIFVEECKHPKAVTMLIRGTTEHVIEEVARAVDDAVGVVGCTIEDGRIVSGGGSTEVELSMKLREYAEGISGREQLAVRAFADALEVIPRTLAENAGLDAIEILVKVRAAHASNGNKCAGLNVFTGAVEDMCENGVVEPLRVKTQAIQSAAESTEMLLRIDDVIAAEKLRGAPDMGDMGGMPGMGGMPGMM
Thioredoxin reductase 1, cytoplasmic (Rattus norvegicus), sequence (O89049 whole entry, looked up): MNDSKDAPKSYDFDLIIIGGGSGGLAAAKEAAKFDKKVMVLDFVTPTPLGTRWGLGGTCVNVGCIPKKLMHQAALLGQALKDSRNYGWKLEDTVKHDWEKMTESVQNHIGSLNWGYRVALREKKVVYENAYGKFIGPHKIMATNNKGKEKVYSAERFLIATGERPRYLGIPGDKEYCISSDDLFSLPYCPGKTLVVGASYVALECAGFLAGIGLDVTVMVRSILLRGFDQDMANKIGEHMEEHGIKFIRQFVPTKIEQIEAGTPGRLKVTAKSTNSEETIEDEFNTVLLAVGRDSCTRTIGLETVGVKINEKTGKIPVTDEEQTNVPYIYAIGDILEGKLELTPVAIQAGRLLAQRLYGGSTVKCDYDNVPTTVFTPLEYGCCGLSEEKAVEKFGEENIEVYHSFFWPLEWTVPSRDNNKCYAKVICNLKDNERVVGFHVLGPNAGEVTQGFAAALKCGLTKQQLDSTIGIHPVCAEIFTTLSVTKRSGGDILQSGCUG

| SMILES | outcome [1] | Potency [2] | Potency [3] | Potency [4] | outcome [5] | Potency [6] | Potency [7] | Potency [8] | Potency [9] | outcome [10] | outcome [11] | Potency [12] | Potency [13] | activation [14] | outcome [15] | Potency [16] | Potency [17] | Potency [18] | outcome [19] |
| --- | --- | --- | --- | --- | --- | --- | --- | --- | --- | --- | --- | --- | --- | --- | --- | --- | --- | --- | --- |
| CC[C@@H]1Cc2cc(O)ccc2C2=C1c1ccc(O)cc1C[C@H]2CC | inactive | inactive | inactive | 13.1 µM (active) | inactive | inactive | inactive | 35.5 µM (active) and inactive | 31.6 µM (active) | inactive | inactive | inactive | 2.59 µM (active) | 6.69% (inactive) |  |  |  |  |  |
| Clc1nccc2c1ccc1ccccc12 | inactive | inactive | inactive | inactive | inactive | inactive | inactive | inactive | inactive |  | inactive | inactive | inactive | -6.94% (inactive) | inactive | inactive | inactive | inactive |  |
| N[C@H](C(=O)O)[C@H](O)C(=O)O | inactive | inactive | inactive | inactive | inactive | inactive | inactive | inactive | inactive | inactive | inactive | inactive | inactive |  | inactive | inactive | inactive |  |  |
| N[C@H](C(=O)O)c1cc(O)cc(O)c1 | inactive | inactive | inactive | inactive | inactive | inactive | inactive | inactive | inactive | inactive | inactive | inactive | inactive | 0.0625% (inactive) | inactive |  | inactive |  |  |
| CCCCC[C@H](CC(=O)NO)C(=O)N[C@H](C(=O)N1CCC[C@H]1CO)C(C)C | inactive | inactive | 1.17 µM (active) | 2.94 µM (active) | inactive | inactive | inactive | inactive | inactive | inactive | inactive | inactive | inactive | -2.88% (inactive) |  |  | inactive |  |  |
| NC(N)=[N+]1CCc2ccccc2C1 | inactive | inactive | inactive | inactive | inactive | inactive | inactive | inactive | inactive | inactive | inactive |  |  | -0.125% (inactive) | inactive | inactive | inactive | inactive |  |
| O=C(O)/C=C/c1cnc[nH]1 | inactive | inactive | inactive | inactive | inactive | inactive | inactive | inactive |  | inactive | inactive | inactive | inactive | -0.125% (inactive) | inactive | inactive | inactive | inactive |  |
| NCCCCN=C(N)N | inactive | inactive |  | inactive | inactive | inactive | inactive | inactive | inactive | inactive | inactive | inactive | inactive | 0.812% (inactive) | inactive | inactive |  | inactive |  |
| OC[C@H]1O[C@@H](n2cnc3cncnc32)[C@H](O)[C@@H]1O | inactive | inactive | 3.29 µM (active) |  | inactive |  | inactive |  | inactive | inactive | inactive |  | inactive | 1.44% (inactive) | inactive | inactive | inactive |  |  |
| C=C1C(=O)O[C@@H]2[C@H]3O[C@]3(C)CCC=C(C)CC[C@@H]12 | inactive | inactive |  | inactive | inactive | 16.8 µM (active) | inactive | inactive | inactive |  | inactive | inactive | inactive |  |  | inactive | inactive | 25.9 µM (active) |  |
| CC[N+](CC)(CC)CC(=O)Nc1c(C)cccc1C | inactive | inactive |  | inactive | inactive | inactive | inactive | inactive | inactive | inactive | inactive | inactive | inactive | 0.625% (inactive) | inactive |  | inactive | inactive |  |
| CNCCNS(=O)(=O)c1cccc2cnccc12 | inactive | inactive |  | inactive | inactive | inactive | inactive | inactive | inactive | inactive | inactive | inactive | inactive | 1.44% (inactive) | inactive | inactive | inactive | 9.2 µM (active) |  |
| CN1C2CCC1CC(OC(c1ccccc1)c1ccccc1)C2 (configuration not stated) | inactive | inactive | 8.28 µM (active) |  | inactive | inactive | inactive | inactive | inactive | inactive |  | inactive | inactive |  | inactive | inactive | inactive |  | inactive |
| CC1=C(C(=O)O)N2C(=O)[C@@H](NC(=O)C(N)C3=CCC=CC3)[C@H]2SC1 (some centres not stated) | inactive | inactive | inactive | inactive | inactive |  |  | inactive | inactive | inactive | inactive | inactive | inactive |  | inactive | inactive | inactive | inactive |  |
| O=c1[nH]c2ccccc2c2ccccc12 | inactive | inactive |  | inactive | inactive | inactive | inactive | inactive | inactive |  | inactive |  | inactive | -4.5% (inactive) | inactive | inactive | inactive | inactive |  |

— PubChem BioAssay (NCATS)
